# Measurements as given in PubChem BioAssay (NCI).
# About 79,000 compounds went through this panel and 15% of them were active in at least one assay; those are over-represented in the sample as a whole. Values without a mark were called inactive. Active and inactive are the calls of the source. Cut-off read from the data, not from the text of the source: active = growth inhibition above about 70%; inactive = the rest.
# Columns and labels:
# [1] = NCI Yeast Anticancer Drug Screen. Data for the rad52 strain (AID 147);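 note: 0% = growth of vehicle-treated control cultures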; conditions: S. cerevisiae rad52 mutant growth inhibition, active compounds read high
# Procedure, shortened: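 Read-out: growth inhibition versus vehicle-treated controls. Cells were a DNA repair-deficient yeast strain treated with compounds.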
# [2] = NCI Yeast Anticancer Drug Screen. Data for the wt1 strain (AID 149);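 note: 0% = growth of vehicle-treated wt1 cultures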; conditions: S. cerevisiae wt1 strain (SPY 50644) growth inhibition, active compounds read high
# Procedure, shortened: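 wt1 yeast, compound-treated; % growth inhibition vs vehicle control.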
# [3] = NCI Yeast Anticancer Drug Screen. Data for the mgt1 strain (AID 153); conditions: S. cerevisiae mgt1 mutant growth inhibition, active compounds read high
# Procedure, shortened: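 mgt1 yeast grown with test compound; read-out is growth inhibition versus vehicle-treated cultures.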
# [4] = NCI Yeast Anticancer Drug Screen. Data for the rad50 strain (AID 155);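 note: 0% = growth of vehicle-only cultures of the same strain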; conditions: S. cerevisiae rad50 strain growth inhibition, active compounds read high
# Procedure, shortened: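 Genetically altered yeast (DNA repair pathway); compound treatment; growth inhibition vs vehicle ctrl.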
# [5] = NCI Yeast Anticancer Drug Screen. Data for the mec2-1 strain (AID 157); conditions: S. cerevisiae mec2-1 strain, active compounds read high
# Procedure, shortened: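 Yeast mec2-1 mutant treated with compound. Readout: growth inhibition vs vehicle controls.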
# [6] = NCI Yeast Anticancer Drug Screen. Data for the rad14 strain (AID 159);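 note: 0% = growth of vehicle-treated control cultures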; conditions: S. cerevisiae rad14 strain growth inhibition, active compounds read high
# Procedure, shortened: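 Test compounds were applied to a repair-deficient yeast strain. Its growth was then compared with that of cultures given vehicle alone, and inhibition was expressed relative to those controls.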
# [7] = NCI Yeast Anticancer Drug Screen. Data for the sgs1 mgt1 strain (AID 161);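 note: 0% = growth of cultures given vehicle only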; conditions: S. cerevisiae sgs1 mgt1 strain, active compounds read high
# Procedure, shortened: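 Genetically altered yeast, compound exposure, growth inhibition relative to vehicle.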
# [8] = NCI Yeast Anticancer Drug Screen. Data for the CLN2oe strain (AID 163);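 note: 0% = growth of vehicle-only control cultures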; conditions: S. cerevisiae CLN2oe strain, active compounds read high
# Procedure, shortened: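 Read-out: yeast growth inhibition, expressed relative to vehicle-only controls. The strain bears an engineered cell-cycle alteration.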
# [9] = NCI Yeast Anticancer Drug Screen. Data for the cln2 rad14 strain (AID 165);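 note: 0% = growth equal to vehicle treated cultures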; conditions: S. cerevisiae cln2 rad14 strain, active compounds read high
# Procedure, shortened: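 cln2 rad14 yeast strain; compound exposure; growth inhibition read vs vehicle controls.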
# [10] = NCI Yeast Anticancer Drug Screen. Data for the bub3 strain (AID 167); conditions: S. cerevisiae bub3 mutant strain, active compounds read high
# Procedure, shortened: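 Yeast carrying a defined mutation is treated with each compound, and growth is compared with that of vehicle-exposed cells to give inhibition.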
# [11] = NCI Yeast Anticancer Drug Screen. Data for the wt2 strain (AID 169);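 note: 0% = growth of vehicle-treated yeast cultures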; conditions: S. cerevisiae wt2 strain growth inhibition, active compounds read high
# Procedure, shortened: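 Read-out: growth inhibition versus vehicle-treated control cultures after compound exposure of the yeast strain.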
# [12] = NCI Yeast Anticancer Drug Screen. Data for the mlh1 strain (AID 171);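 note: 0% = growth of vehicle-treated control cultures of the same strain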; conditions: S. cerevisiae mlh1 strain growth inhibition, active compounds read high
# Procedure, shortened: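 Read-out: growth inhibition versus vehicle controls. Strain: engineered yeast with a defined DNA repair or cell cycle defect, compound-treated.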
# [13] = NCI Yeast Anticancer Drug Screen. Data for the sgs1 strain (AID 173);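 note: 0% = growth of vehicle-only control cultures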; conditions: S. cerevisiae sgs1 mutant, active compounds read high
# Procedure, shortened: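 Read-out: yeast growth inhibition relative to vehicle controls, following compound exposure of a strain with a defined DNA repair/cell cycle alteration.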
# [14] = NCI Yeast Anticancer Drug Screen. Data for the mlh1 rad18 strain (AID 175); conditions: S. cerevisiae mlh1 rad18 strain growth inhibition, active compounds read high
# Procedure, shortened: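 Yeast w/ defined DNA-repair lesions; compound exposure; growth vs vehicle controls → % inhibition.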
# [15] = NCI Yeast Anticancer Drug Screen. Data for the rad18 strain (AID 177); conditions: S. cerevisiae rad18 mutant growth inhibition, active compounds read high
# Procedure, shortened: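 Readout: growth inhibition vs vehicle controls. Cells: genetically altered yeast strain, DNA repair defect.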
# [16] = at 5.0 µM (retest, dose inferred, filed as 0.5)
# [17] = at 50.0 µM (retest, dose inferred, filed as 5.0)
structure (smiles),measurement,setting,value
Cc1nc(-c2cc3cc([N+](=O)[O-])ccc3oc2=O)cs1,growth inhibition,[1]; at 1.2 µM,13%
same,growth inhibition,[1]; at 3.7 µM,39%
same,growth inhibition,[1]; at 11.0 µM,47%
same,growth inhibition,[1]; at 33.0 µM,65%
same,growth inhibition,[1]; at 100.0 µM,97% (active)
same,growth inhibition,[2]; at 1.2 µM,-5%
same,growth inhibition,[2]; at 3.7 µM,5%
same,growth inhibition,[2]; at 11.0 µM,11%
same,growth inhibition,[2]; at 33.0 µM,25%
same,growth inhibition,[2]; at 100.0 µM,92% (active)
same,growth inhibition,[3]; at 1.2 µM,-1%
same,growth inhibition,[3]; at 3.7 µM,6%
same,growth inhibition,[3]; at 11.0 µM,5%
same,growth inhibition,[3]; at 33.0 µM,25%
same,growth inhibition,[3]; at 100.0 µM,89% (active)
same,growth inhibition,[4]; at 1.2 µM,20%
same,growth inhibition,[4]; at 3.7 µM,17%
same,growth inhibition,[4]; [16],17%
same,growth inhibition,[4]; at 11.0 µM,23%
same,growth inhibition,[4]; at 33.0 µM,42%
same,growth inhibition,[4]; [17],84% (active)
same,growth inhibition,[4]; at 50.0 µM,89.9% (active)
same,growth inhibition,[4]; at 100.0 µM,94% (active)
same,growth inhibition,[5]; at 1.2 µM,-15%
same,growth inhibition,[5]; at 3.7 µM,-3%
same,growth inhibition,[5]; [16],18%
same,growth inhibition,[5]; at 11.0 µM,3%
same,growth inhibition,[5]; at 33.0 µM,16%
same,growth inhibition,[5]; [17],100% (active)
same,growth inhibition,[5]; at 50.0 µM,94.2% (active)
same,growth inhibition,[5]; at 100.0 µM,94% (active)
same,growth inhibition,[6]; at 1.2 µM,-1%
same,growth inhibition,[6]; at 3.7 µM,6%
same,growth inhibition,[6]; at 11.0 µM,13%
same,growth inhibition,[6]; at 33.0 µM,25%
same,growth inhibition,[6]; at 100.0 µM,96% (active)
same,growth inhibition,[7]; [16],13%
same,growth inhibition,[7]; [17],46%
same,growth inhibition,[7]; at 50.0 µM,89.3% (active)
same,growth inhibition,[8]; at 1.2 µM,-22%
same,growth inhibition,[8]; at 3.7 µM,3%
same,growth inhibition,[8]; at 11.0 µM,8%
same,growth inhibition,[8]; at 33.0 µM,20%
same,growth inhibition,[8]; at 100.0 µM,81% (active)
same,growth inhibition,[9]; [16],2%
same,growth inhibition,[9]; [17],13%
same,growth inhibition,[9]; at 50.0 µM,59.4%
same,growth inhibition,[10]; at 1.2 µM,-15%
same,growth inhibition,[10]; at 3.7 µM,-2%
same,growth inhibition,[10]; [16],-15%
same,growth inhibition,[10]; at 11.0 µM,-1%
same,growth inhibition,[10]; at 33.0 µM,3%
same,growth inhibition,[10]; [17],60%
same,growth inhibition,[10]; at 50.0 µM,89.4% (active)
same,growth inhibition,[10]; at 100.0 µM,92% (active)
same,growth inhibition,[11]; at 1.2 µM,-42%
same,growth inhibition,[11]; at 3.7 µM,-24%
same,growth inhibition,[11]; at 11.0 µM,-11%
same,growth inhibition,[11]; at 33.0 µM,28%
same,growth inhibition,[11]; at 100.0 µM,99% (active)
same,growth inhibition,[12]; at 1.2 µM,-2%
same,growth inhibition,[12]; at 3.7 µM,-12%
same,growth inhibition,[12]; at 11.0 µM,10%
same,growth inhibition,[12]; at 33.0 µM,34%
same,growth inhibition,[12]; at 100.0 µM,98% (active)
same,growth inhibition,[13]; at 1.2 µM,5%
same,growth inhibition,[13]; at 3.7 µM,31%
same,growth inhibition,[13]; at 11.0 µM,42%
same,growth inhibition,[13]; at 33.0 µM,62%
same,growth inhibition,[13]; at 100.0 µM,99% (active)
same,growth inhibition,[14]; [16],16%
same,growth inhibition,[14]; [17],91% (active)
same,growth inhibition,[14]; at 50.0 µM,14.9%
same,growth inhibition,[15]; at 1.2 µM,1%
same,growth inhibition,[15]; at 3.7 µM,2%
same,growth inhibition,[15]; at 11.0 µM,7%
same,growth inhibition,[15]; at 33.0 µM,34%
same,growth inhibition,[15]; at 100.0 µM,94% (active)
CC(C)C(C)/C=C\C(C)C1CCC2C3=CC=C4CC(O)CCC4(C)C3CCC21C (stereo not drawn),growth inhibition,[1]; at 1.2 µM,-1%
same,growth inhibition,[1]; at 3.7 µM,-2%
same,growth inhibition,[1]; at 11.0 µM,-1%
same,growth inhibition,[1]; at 33.0 µM,-1%
same,growth inhibition,[1]; at 100.0 µM,17%
same,growth inhibition,[2]; at 1.2 µM,2%
same,growth inhibition,[2]; at 3.7 µM,-1%
same,growth inhibition,[2]; at 11.0 µM,0%
same,growth inhibition,[2]; at 33.0 µM,-3%
same,growth inhibition,[2]; at 100.0 µM,-3%
same,growth inhibition,[3]; at 1.2 µM,0%
same,growth inhibition,[3]; at 3.7 µM,3%
same,growth inhibition,[3]; at 11.0 µM,-1%
same,growth inhibition,[3]; at 33.0 µM,-9%
same,growth inhibition,[3]; at 100.0 µM,-4%
same,growth inhibition,[4]; at 1.2 µM,-1%
same,growth inhibition,[4]; at 3.7 µM,5%
same,growth inhibition,[4]; [16],51%
same,growth inhibition,[4]; at 11.0 µM,-3%
same,growth inhibition,[4]; at 33.0 µM,-1%
same,growth inhibition,[4]; [17],84% (active)
same,growth inhibition,[4]; at 50.0 µM,83.2% (active)
same,growth inhibition,[4]; at 100.0 µM,22%
same,growth inhibition,[5]; at 1.2 µM,0%
same,growth inhibition,[5]; at 3.7 µM,0%
same,growth inhibition,[5]; [16],89% (active)
same,growth inhibition,[5]; at 11.0 µM,-2%
same,growth inhibition,[5]; at 33.0 µM,-1%
same,growth inhibition,[5]; [17],99% (active)
same,growth inhibition,[5]; at 50.0 µM,44.5%
